PubChem BioAssay AID504534 (National Center for Advancing Translational Sciences (NCATS), 2011)
Results filed as inconclusive are left out. Values without a mark were called inactive. Active and inactive are the calls of the source. Calls follow the shape of the dose curve; as a rule, active = well fitted curve in the direction sought with a large enough effect; inconclusive = small, poorly fitted or top-dose-only effect, or another doubt; inactive = no such curve, though single readings can be large or run the other way.

experiment: Secondary Assay for Inhibitors of Human Cdc-like kinase 4 (Clk4): HEK-293 Cell Viability Assay; conditions: HEK-293 viability, ATP luminescence (CellTiter-Glo), 24/48 h; series mostly up to 46.1 µM; activity change, negative = cytotoxicity: at the top concentration;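 also: cytotoxic hits lower the ATP light signal so activity reflects loss of viability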; as to activity change, negative = cytotoxicity: % of control where 0% means no effect
Experimental: NIH Molecular Libraries Probe Production Centers Network [MLPCN] NIH Chemical Genomics Center [NCGC] MLPCN Grant: 1R03MH084827-01 Assay Submitter (PI): Tom Misteli NCGC Assay Overview: Cytotoxicity of the active compounds in the Clk4 screens was assessed using the CellTiter-Glo Luminescent Cell Viability Assay kit (Promega, USA) in the HEK-293 (ATCC) cell line. CellTiter-Glo measures the intracellular ATP present in metabolically active cells using Ultra-Glo as the luciferase to detect ATP levels. In brief, the luciferase in the buffer catalyzes the oxidation of luciferin to oxyluciferin and light which is dependent on ATP. […] Wells treated with various concentrations of cycloheximide (Sigma) and DMSO, and wells with media alone were used as positive and negative controls, respectively. […] [1] http://www.promega.com/tbs/tb288/tb288.pdf
NCGC Assay Protocol Summary: HEK-293 cells were grown in a flask up to 80% confluence. Cells were trypsinized, washed, and resuspended in MEM Eagle + 10% FBS + 1% pen-strep media at a concentration of 120 cells/uL. Five uL/well of cell solution was dispensed into a 1536-well assay plates (Greiner, solid white medium-binding plates) with Aurora Discovery BioRAPTR Flying Reagent Dispenser (FRD; Beckton-Dickenson). Cells were pre-incubated at 37 degree Celsius, 5% CO2 for four hours. Compound and control solutions (23nL) were then transferred to the assay plate using the Kalypsys 1536-pin tool. Assay plates were re- incubated at 37 degree Celsius, 5% CO2. After 24 or 48 hours, five uL of CellTiter Glo detection reagent was added. Luminescence signal was read with Perkin Elmer ViewLux plate reader after 30 min room temperature incubation.
Potency is read from the fitted curve at half-maximal effect.

First: c1nc(NCC2CCCO2)c2ccc(-c3ccc4c(c3)OCO4)cc2n1 (stereo not given)
Second: CN(CC1CCCO1)c1ncnc2ccc(-c3ccc4c(c3)OCO4)cc12 (stereo not given)
The “activity change, negative = cytotoxicity” value of the first is lower: -17.5% for the first, -9.72% for the second.

Going from `Cc1ccc(CNc2ncnc3ccc(-c4ccoc4C)cc23)o1` to `Cc1csc(CNc2ncnc3ccc(-c4ccco4)cc23)c1`, the “activity change, negative = cytotoxicity” value rises from -14.1% to -6.58%.

Compared with `Fc1cccc(CNc2ncnc3ccc(-c4ccoc4)cc23)c1`, `c1nc(NCc2ccoc2)c2cc(-c3ccc4c(c3)OCO4)ccc2n1` is lower in “activity change, negative = cytotoxicity” value: 6.22% for the first, -18.3% for the second.

First: Cn1ccc2cc(-c3ccc4ncnc(NCc5ccc6c(c5)OCO6)c4c3)ccc21
Second: Cn1cncc1CNc1ncnc2ccc(-c3ccc4c(c3)OCO4)cc12
The “activity change, negative = cytotoxicity” value of the first is lower: -17.8% for the first, -1.99% for the second.

First: CN(Cc1ccco1)c1ncnc2ccc(-c3ccoc3)cc12
Second: Cc1nc(CNc2ncnc3ccc(-c4ccoc4)cc23)cs1
The “activity change, negative = cytotoxicity” value of the first is lower: -9.24% for the first, 2.4% for the second.

Going from `c1nc(OCc2cnc[nH]2)c2cc(-c3ccc4c(c3)OCO4)ccc2n1` to `c1nc(NCCc2cnc[nH]2)c2ccc(-c3ccc4c(c3)OCO4)cc2n1`, the “activity change, negative = cytotoxicity” value falls from 5.34% to -4.05%.

Compared with `c1cncc(CNc2ncnc3ccc(-c4cccnc4)cc23)c1`, `c1cncc(CNc2ncnc3ccc(-c4ccco4)cc23)c1` is lower in “activity change, negative = cytotoxicity” value: 8.34% for the first, -24.3% for the second.

Going from `Cn1cnc(CCNc2ncnc3ccc(-c4ccc5c(c4)OCO5)cc23)c1` to `Cc1nc(CCNc2ncnc3ccc(-c4ccc5c(c4)OCO5)cc23)cs1`, the “activity change, negative = cytotoxicity” value falls from 1.14% to -12.5%.

Compared with `Cc1nc(CCN(C)c2ncnc3ccc(-c4ccc5c(c4)OCO5)cc23)cs1`, `CCn1cnc(CCN(C)c2ncnc3ccc(-c4ccc5c(c4)OCO5)cc23)c1` is higher in “activity change, negative = cytotoxicity” value: -17% for the first, -2.87% for the second.

Going from `O=C(O)c1ccc(-c2ccc3ncnc(NCCc4cnc[nH]4)c3c2)o1` to `CCOC(=O)c1ccc(-c2ccc3ncnc(NCCc4cnc[nH]4)c3c2)o1`, the “activity change, negative = cytotoxicity” value falls from 0.179% to -6.21%.

Going from `c1nc(N2CCNCC2)c2cc(-c3ccc4c(c3)OCO4)ccc2n1` to `CN(CC(=O)O)c1ncnc2ccc(-c3ccc4c(c3)OCO4)cc12`, the “activity change, negative = cytotoxicity” value rises from -12.9% to -7.63%.

First: Cc1csc(CNc2ncnc3ccc(-c4cccnc4)cc23)c1
Second: Cc1csc(CNc2ncnc3ccc(-c4ccc5c(c4)OCCO5)cc23)c1
The “activity change, negative = cytotoxicity” value of the first is higher: 0.236% for the first, -15.6% for the second.

Going from `Cc1csc(CNc2ncnc3cc(-c4ccc5c(c4)OCO5)ccc23)n1` to `c1csc(CNc2ncnc3cc(-c4ccc5c(c4)OCO5)ccc23)c1`, the “activity change, negative = cytotoxicity” value falls from 0.525% to -10.7%.

Compared with `Clc1ccccc1-c1ccc2ncnc(NCc3cccs3)c2c1`, `Clc1ccccc1-c1ccc2ncnc(NCc3cccnc3)c2c1` is higher in “activity change, negative = cytotoxicity” value: -4.53% for the first, 11.7% for the second.

Compared with `COc1cccc(-c2ccc3ncnc(NCc4cccs4)c3c2)c1`, `Cc1ccsc1CNc1ncnc2ccc(-c3ccc4c(c3)OCO4)cc12` is lower in “activity change, negative = cytotoxicity” value: -9.42% for the first, -13.2% for the second.

First: CCOC(=O)c1ccoc1-c1ccc2ncnc(NCc3ncc[nH]3)c2c1
Second: CCOC(=O)c1ccoc1-c1ccc2ncnc(NCCc3cnc[nH]3)c2c1
The “activity change, negative = cytotoxicity” value of the first is lower: -11.2% for the first, 0.328% for the second.

First: CCN(CCc1cn(C)cn1)c1ncnc2ccc(-c3ccc4c(c3)OCO4)cc12
Second: CCCN(Cc1cccs1)c1ncnc2ccc(-c3ccc4c(c3)OCO4)cc12
The “activity change, negative = cytotoxicity” value of the first is lower: -6.06% for the first, -4.38% for the second.

First: Cc1nc(C)c(-c2ccc3ncnc(NCc4ncc[nH]4)c3c2)s1
Second: COc1cccc(Nc2ncc3ncc(=O)n(C)c3n2)c1
The “activity change, negative = cytotoxicity” value of the first is lower: -19.3% for the first, -7.13% for the second.

For `Cc1ccc(CN(C)c2ncnc3ccc(-c4ccc(CO)o4)cc23)o1`, the Potency was 12.5 µM (active).
With `COc1cccc(Nc2ncc3nc(-c4cn(C)c5ccccc45)c(=O)n(CCC#N)c3n2)c1` the Potency was 7.91 µM (active).
With `Cc1nc(CN(C)c2ncnc3ccc(-c4ccc5c(c4)OCO5)cc23)cs1` the Potency was 28.1 µM (active).
For `Cc1ccc(CNc2ncnc3ccc(-c4ccc([C@@H](C)O)o4)cc23)o1`, the Potency was “inactive”.
